# Screening data deposited in PubChem by The Scripps Research Institute Molecular Screening Center.
# PME-1 primary – PME-1 inhibitors via competitive probe labeling, primary screen, biochemical, fluorescence polarization, FP-Rh probe, HTS. actives 0.53% (n = 320,000). recombinant PME-1. inhibition, % at 5.9 µM;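 active means inhibition above the campaign mean of all compounds plus 3 SD, cut at about 26% in these data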;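 further: competitive labeling of PME-1 active site by serine hydrolase directed probe; 0% = PME-1 with DMSO and 100% = wells lacking PME-1 enzyme; inhibitors block probe labeling so polarization falls and inhibition rises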
# PAD4 FP inh – human PAD4 inhibitors, primary screen, biochemical, fluorescence polarization, 1536-well format | Protein-arginine deiminase type-4 (Homo sapiens), Q9UM07 | recombinant PAD4, RCA probe fluorescence polarization | inhibition, % at 6.36 µM | actives 0.41% (n = 330,000);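 active means percent inhibition above a cutoff equal to the mean of all tested compounds plus 3 SD, cut at about 15% in these data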;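 further: 0% = PAD4 with RCA probe and DMSO and 100% = probe without PAD4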
# LYPLA2 counter – LYPLA2 inhibitors, primary screen, counter-screen for PME1 inhibitor project, biochemical, fluorescence polarization, FP-Rh probe ABPP. Acyl-protein thioesterase 2 (Homo sapiens), O95372. recombinant LYPLA2. actives 0.38% (n = 320,000). AID 2177, 2009. inhibition, % at 5.9 µM;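 active means inhibition above the screen-wide mean plus 3 SD, limit set per campaign, cut at about 26% in these data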;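 further: 0% = LYPLA2 with DMSO and 100% = wells lacking LYPLA2 enzyme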
# Target sequence (O95372 whole entry, looked up): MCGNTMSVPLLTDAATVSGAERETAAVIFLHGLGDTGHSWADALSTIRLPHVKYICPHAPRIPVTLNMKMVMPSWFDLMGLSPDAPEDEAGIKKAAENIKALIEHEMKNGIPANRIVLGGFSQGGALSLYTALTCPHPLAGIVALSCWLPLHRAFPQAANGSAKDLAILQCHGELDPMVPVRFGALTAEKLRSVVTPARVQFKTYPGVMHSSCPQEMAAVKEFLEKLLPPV
# LYPLA1 inh – LYPLA1 inhibitors, primary screen, counter-screen for PME1 inhibitor project, biochemical, fluorescence polarization, FP-Rh probe ABPP; recombinant LYPLA1; inhibition, % at 5.9 µM; actives 0.16% (n = 320,000);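 active means inhibition above the mean of all tested compounds plus 3 SD, set per campaign, cut at about 14% in these data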;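 further: inhibitors block serine hydrolase probe labeling of LYPLA1 so polarization falls; 0% = enzyme with DMSO and 100% = wells lacking LYPLA1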
# Target sequence (O75608 whole entry, looked up): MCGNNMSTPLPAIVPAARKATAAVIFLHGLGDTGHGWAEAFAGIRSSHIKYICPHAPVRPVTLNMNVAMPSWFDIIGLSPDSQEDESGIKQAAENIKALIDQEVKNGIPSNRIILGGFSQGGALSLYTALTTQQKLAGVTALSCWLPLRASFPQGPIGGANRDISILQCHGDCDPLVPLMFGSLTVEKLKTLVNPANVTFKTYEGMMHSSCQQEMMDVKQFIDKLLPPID
# GSTO1 inh – inhibitors of recombinant GSTO1, primary screen, counter-screen for RBBP9 inhibitor project, biochemical, fluorescence polarization. Glutathione S-transferase omega-1 (Homo sapiens), P78417. activity-based probe fluorescence polarization. inhibition, % at 5.96 µM. actives 1.1% (n = 300,000);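 active means inhibition above the campaign mean inhibition plus 3 SD, cut at about 35% in these data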;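 further: 0% = GSTO1-1 with DMSO and 100% = wells lacking GSTO1-1 enzyme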
# Fam108B inh – mouse Fam108B serine hydrolase inhibitors, primary screen, counter-screen for RBBP9 inhibitor project, biochemical, fluorescence polarization; AID 1947, 2009; recombinant Fam108B, FP-Rh probe fluorescence polarization; inhibition, % at 9.51 µM; actives 0.33% (n = 300,000);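 active means inhibition above the screen mean inhibition plus 3 SD, computed separately per campaign, cut at about 18% in these data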;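 further: inhibitors lower polarization as less probe binds the enzyme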
# Fam108b inh conf – mouse Fam108b serine hydrolase inhibitors, confirmation, counter-screen for RBBP9 inhibitor project, biochemical, fluorescence polarization, triplicate. shares compounds with Fam108B inh. recombinant Fam108b, FP-Rh probe fluorescence polarization. inhibition, % at 9.51 µM. actives 44% (n = 930). AID 1978, 2009;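 active means inhibition above a limit from the primary screen, the mean over all compounds plus 3 SD, cut at about 19% in these data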;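 further: 0% = median of active Fam108b wells and 100% = catalytically dead S170A mutant; inhibitors free the probe so polarization falls as inhibition rises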
# Fam108b ABPP HTS – inhibition of mouse Fam108b by HTS hits, late-stage follow-up, biochemical, gel-based ABPP, soluble recombinant form | shares compounds with Fam108B inh | inhibition, % at 20 µM | fluorophosphonate probe | AID 588649, 2011 | actives 44% (n = 260); in the data active means inhibition above about 40%
# * marks the source's active call; other numbers are inactive results; nt = no result given. The list is not random: actives were taken first. Their share in the collection is about 1.7%.
SMILES,PME-1 primary,PAD4 FP inh,LYPLA2 counter,LYPLA1 inh,GSTO1 inh,Fam108B inh,Fam108b inh conf,others
COc1ccc(CCNC(=O)/C=C/c2ccc(S(=O)(=O)N3CCOCC3)cc2)cc1,-3,-1,6,1,nt,nt,nt,
COc1cccc(C2C3=C(Nc4[nH]n(-c5ccccc5)c(=O)c42)c2ccccc2C3=O)c1 (centres undefined),28*,-5,-1,-5,-60,24*,31*,
Cc1ccccc1C(=O)NCCCNC(=O)c1ccccn1,1,-1,-6,1,-5,-1,nt,
Brc1ccc(N/N=C(/N=Nc2nn[nH]n2)c2ccccc2)cc1,51*,0,17,13,25,25*,28*,
C/C(=N\NC(=O)c1ccccc1O)C1C(=O)c2ccccc2C1=O,15,2,15,6,-4,51*,51*,
Cc1cccc(C(=O)Oc2ccccc2/C=N/Nc2ccc([N+](=O)[O-])cc2)c1,21,5,3,-8,-1,25*,1,
COc1ccc(N2CCN(C(=O)C3CCCN(S(=O)(=O)c4ccc(F)cc4)C3)CC2)cc1 (centres undefined),1,-6,2,3,-4,2,nt,
N=C1/C(=C\c2ccc(-c3cccc(C(=O)O)c3)o2)C(=O)N=C2SC=C(c3ccccc3)N12,3,-18,-5,-12,-43,24*,3,
N=C1/C(=C\c2coc3ccccc3c2=O)C(=O)N=C2SC(c3ccncc3)=NN12,-55,-36,-2,-3,-477,9,nt,
O=C(COC(=O)c1ccc(CO)cc1)c1ccc(S(=O)(=O)N2CCCCC2)cc1,0,0,14,-1,nt,nt,nt,
O=C(c1cc(O)c(O)c([N+](=O)[O-])c1)c1ccccc1F,12,1,2,-1,29,49*,91*,Fam108b ABPP HTS=0
O=C(COc1ccccc1C(=O)N/N=C\c1ccc(O)c(O)c1)N/N=C/c1ccc(O)c(O)c1,35*,4,-16,-12,-36,35*,2,
O=C(O)c1ccc(N/N=C/c2ccc(-c3ccc(Cl)cc3Cl)o2)cc1,64*,-3,10,11,14,28*,23*,
COC(=O)CNC(=O)CN1C(=O)N(c2ccc(Cl)cc2)C(N(O)C(=O)Nc2ccc(Cl)cc2)C1(C)C (centres undefined),0,-6,-3,-4,-1,2,nt,
O=C(Nc1ccc(Cl)c(Cl)c1)Nc1ccccc1O,18,-17,-3,-18,-26,20*,-7,
O=C(CCCSc1ccccc1)Nc1nc(-c2ccccn2)cs1,1,0,-1,-3,6,-1,nt,
COC(=O)C1CCN(C(=O)c2ccc(OC)c(S(=O)(=O)N3CCCc4ccccc43)c2)CC1,nt,-5,nt,nt,nt,nt,nt,
COc1cccc2c1oc1c(SCc3nc4ccccc4[nH]3)nc(C)nc12,nt,1,nt,nt,nt,nt,nt,
Nc1c(Cl)cc(-c2[nH]c3cc(C(=O)NCCO)ccc3c(=O)c2O)cc1Cl,42*,-2,-26,-21,0,29*,18,
COc1ccc(C2C3=C(CC(C)(C)CC3=O)Nc3c2c(=O)[nH]c(=O)n3Cc2ccccc2)cc1 (centres undefined),-4,-1,-2,7,9,21*,22*,
O=C(O)c1ccccc1Nc1ccccc1C(=O)O,4,-3,3,1,-1,-2,nt,
CCN(CC)c1ccc(C2Nc3cccc4cccc(c34)N2)c(O)c1,47*,-4,1,-9,30,51*,53*,Fam108b ABPP HTS=90*
O=C(Nc1ccc(N2CCCC2)c(S(=O)(=O)Nc2cccc(C(F)(F)F)c2)c1)c1cccs1,8,0,-5,-9,-8,21*,33*,Fam108b ABPP HTS=85*
Cc1ccc(-c2ccc(/C=C3\C(=O)ON=C3c3ccccc3)o2)c([N+](=O)[O-])c1,11,-6,6,6,31,22*,7,
O=C(O)c1cc(N/N=C/c2cccc3ccccc23)ccc1Cl,-2,-7,2,2,0,0,nt,
SMILES,PME-1 primary,PAD4 FP inh,LYPLA2 counter,LYPLA1 inh,GSTO1 inh,Fam108B inh,Fam108b inh conf,others
COc1ccc(NC(=O)Nc2cccc3c2O[C@H](CN(C)C(=O)NC(C)C)[C@@H](C)CN([C@H](C)CO)C3=O)cc1,nt,-3,nt,nt,nt,nt,nt,
Cn1cccc1Cc1nnc(SCC(=O)N2CCN(c3ccccc3)CC2)n1-c1ccc(F)cc1,-1,1,0,-3,-5,3,nt,
COCCCNC(=O)c1ccc2c(c1)nc(C)n2-c1cccc(C)c1,-2,-2,-6,-5,-1,-1,nt,
COc1ccccc1N1CCN(C(=O)C2CCN(S(=O)(=O)c3ccccc3F)CC2)CC1,16,0,2,3,nt,nt,nt,
CCN(CC(=O)NCc1cccs1)C(=O)c1ccc(S(=O)(=O)Nc2ccccc2Cl)cc1,7,-1,2,2,nt,nt,nt,
O=C(CCNc1cccc(F)c1)c1cccc([N+](=O)[O-])c1,-3,-2,5,0,-3,-3,nt,
O=C(c1ccc(Cl)cc1)C1CCN(C(=O)c2ccc(F)cc2)CC1,3,-1,5,1,-3,2,nt,
Oc1ccc(N=Nc2ccccc2-c2nn[nH]n2)c(O)c1,22,0,9,1,-6,40*,41*,Fam108b ABPP HTS=0
O=C1NN(c2cccc(Br)c2)C(=O)/C1=C/c1ccc(-c2cc([N+](=O)[O-])ccc2O)o1,0,-2,-4,-9,-27,20*,-12,
CCCCn1c(N)c(N(CCOC)C(=O)CSCc2ccccc2C)c(=O)[nH]c1=O,-2,0,0,2,5,27*,1,
CC(C)Cn1c(N)c(C(=O)NCC2CCCO2)c2nc3ccccc3nc21 (centres undefined),22,-11,-9,-2,29,-6,nt,
CCCCOc1ccc(OC(=O)c2cccnc2)cc1,1,-4,2,-1,0,6,nt,
C1=C(CCNc2ncnc3c2[nH]c2ccccc23)CCCC1,45*,-3,-8,-10,-1,21*,8,
O=C(CC1C(=O)NCCN1CCCc1ccccc1)NCCc1ccccc1Cl (centres undefined),-12,0,-7,-7,20,-1,nt,
Fc1ccc(-c2nc(-c3cccs3)[nH]c2-c2ccc(F)cc2)cc1,15,-2,15,4,-2,19*,6,
